Measurements reported in PMC7819943, “Rice protein-binding microarrays: a tool to detect cis-acting elements near promoter regions in rice”.
In all, about 68,000 sequences were measured (“fluorescence intensity (a.u.)”: median about 9,100, highest 2% from about 16,000 on). The full list was thinned out, with the highest values kept by preference.

The sequences below were run against OsWRKY34 (Oryza sativa, UniProt Q0JBA9 1-250) (assay: protein-binding microarray (RPBM); PBS, 2% BSA, 51.3 ng/ul salmon testes DNA, 50 uM zinc acetate, 200 nM TF, 25 C, 1 h; high values mean tight binding). Conditions: protein: recombinant; tags: N-terminal polyhistidine and DsRed monomer fusion (pET32a); label: CyDye5-dUTP incorporated in the synthesized complementary strand; 3' TTTTT single-stranded linker to array surface; dsDNA, one strand shown.
OsWRKY34, sequence (Q0JBA9 entry or part of it): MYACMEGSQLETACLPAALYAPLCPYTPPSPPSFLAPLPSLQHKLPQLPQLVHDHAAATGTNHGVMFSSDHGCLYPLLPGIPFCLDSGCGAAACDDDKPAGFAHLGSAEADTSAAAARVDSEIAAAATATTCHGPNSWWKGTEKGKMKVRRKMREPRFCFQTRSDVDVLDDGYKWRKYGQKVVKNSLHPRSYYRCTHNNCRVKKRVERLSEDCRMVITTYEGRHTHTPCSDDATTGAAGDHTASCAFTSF
In short: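 In PBS with 2% BSA, salmon testes DNA and 50 µM zinc acetate, 200 nM protein was incubated on a custom Agilent array at 25 °C for 1 h and then washed off. The array had been made double-stranded by primer extension with Cy5-dUTP and blocked with 2% BSA. The proteins were transcription factors fused N-terminally to polyhistidine and DsRed, expressed in E. coli BL21-CodonPlus and purified on Ni–NTA. The binding signal is per-feature fluorescence intensity (arbitrary units) from an Axon 4000B scanner.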

Sequence	binding signal
TGGCGCGTGGGAGGGTCAGCCTAGGGCGTCGGAGGGGCGGCGGAGTCACCTAGTGCAG	13400 fluorescence intensity (a.u.)
CTCGCCTCTAGGGTTCCGCCGTTTTCCGCGGCGCGCCACCCGGAGTCACCTAGTGCAG	9410 fluorescence intensity (a.u.)
TGTTGTTATGTTTTTGTCATGATCTCACAAGCAATGTACACGGAGTCACCTAGTGCAG	11000 fluorescence intensity (a.u.)
GTAGCAATGGGCGGCGGGGAGCGGGGCTGAGCGGCAGCCGCGGAGTCACCTAGTGCAG	8150 fluorescence intensity (a.u.)
CACATGTCATTGTCACACACACGCGCGCCCCATTGGACATCGGAGTCACCTAGTGCAG	9860 fluorescence intensity (a.u.)
GCCATGAAACCTCCTTTGCTCACTGCTTTGGAACCATACTCGGAGTCACCTAGTGCAG	9020 fluorescence intensity (a.u.)
TTCGCCGTGTTACTGTAGCTCAAATCTCTAGCTTCCCCAACGGAGTCACCTAGTGCAG	9240 fluorescence intensity (a.u.)
ATTGACTTTTTTAAAAATGTTTGACCATTCGTCTTATTCACGGAGTCACCTAGTGCAG	9010 fluorescence intensity (a.u.)
ACACGATATAGTCATTGCAATTATCACGGATCCAGGTCCTCGGAGTCACCTAGTGCAG	8560 fluorescence intensity (a.u.)
CGACATCTCTGAAACATTTCTCCTCGACCACGGCAACCCACGGAGTCACCTAGTGCAG	8630 fluorescence intensity (a.u.)
ATGGGGTGTTTTTTTTTTCGCTATATTCTCTTAGAACTGTCGGAGTCACCTAGTGCAG	18000 fluorescence intensity (a.u.)
TTCAGTTTTTGCTTGCAACGTTTGACCACTCGTCTTATTCCGGAGTCACCTAGTGCAG	15600 fluorescence intensity (a.u.)
CTTATACATTGGGTTGAGGGTTTTTTTGGTTGAGTTCGGCCGGAGTCACCTAGTGCAG	9220 fluorescence intensity (a.u.)
AAAAAGTCAACGGCGTCATATATTAAAATATGGAGAGAGTCGGAGTCACCTAGTGCAG	8150 fluorescence intensity (a.u.)
AATCTTCTAACCACCGTACGTTCTCCTCGCACTATAAATACGGAGTCACCTAGTGCAG	11500 fluorescence intensity (a.u.)
TTGTTGGCAAGTTTCTTCCCTTGTCTCTCTCTTGTGAGACCGGAGTCACCTAGTGCAG	8700 fluorescence intensity (a.u.)
GTTTATTGTATTTGGAGTAAGTGATTGTAACTTTTTTTTACGGAGTCACCTAGTGCAG	9200 fluorescence intensity (a.u.)
GTCATATGGCACCATGCTTGCTCTCCACTCTTCAATCAGTCGGAGTCACCTAGTGCAG	9490 fluorescence intensity (a.u.)
ATTTCTTACGTTGTTGCAGCTTTGTTTTTTTTGCTTATTTCGGAGTCACCTAGTGCAG	14900 fluorescence intensity (a.u.)
TCCCCTCTCTGTTGTCATCGTCTTCCTTTCCTTTCCTTTCCGGAGTCACCTAGTGCAG	8230 fluorescence intensity (a.u.)
GGTGAGGTGGTGGTGGTGGTGGTCGGGAAGTGGCGGCGCCCGGAGTCACCTAGTGCAG	16100 fluorescence intensity (a.u.)

Sequence	binding signal
ACTAGTGAAGTGTTGCCCGTTGGGTTTGGTGGAGTTTGAACGGAGTCACCTAGTGCAG	8200 fluorescence intensity (a.u.)
TGTCCTTTGTTGTGGTGTGGTGGTGGGCATCTGGACCGTTCGGAGTCACCTAGTGCAG	29700 fluorescence intensity (a.u.)
TGCCAAGGACTGCATCTTCATCATTGCCTGGGTGTCCACCCGGAGTCACCTAGTGCAG	8700 fluorescence intensity (a.u.)
CTTTTCTCCTTCGGCTATAGTGTCACTGTCCTCGCCTTCTCGGAGTCACCTAGTGCAG	15700 fluorescence intensity (a.u.)
ACATGTGGGGCCTATTTATTTCTTTTTTTTTAAAAAAAAACGGAGTCACCTAGTGCAG	8480 fluorescence intensity (a.u.)
AGAATTCCGATCGCCACCCCGCGGTTCTGCTCTCGCCGGCCGGAGTCACCTAGTGCAG	9150 fluorescence intensity (a.u.)
GCCGTTAACTTTTTTAAATATGTTTGACCGTTCGTCTTATCGGAGTCACCTAGTGCAG	10800 fluorescence intensity (a.u.)
AACCCATTACATAGCTGCAAGAAACCCAATCTTTCTTTACCGGAGTCACCTAGTGCAG	8420 fluorescence intensity (a.u.)
ACCTCTGTTTTCATGGGCTAGTGGCCCAGTACCTCACTGCCGGAGTCACCTAGTGCAG	8930 fluorescence intensity (a.u.)
TGCATTGACCAGGTCAACGGGAGAGGGAGGGGCAAAATCGCGGAGTCACCTAGTGCAG	19600 fluorescence intensity (a.u.)
ACAACTCACTCTCTTCATTTTCCATTCTCGTGCTTTTCAACGGAGTCACCTAGTGCAG	16600 fluorescence intensity (a.u.)
GGGGAGTTGGGATTTTTGGCGATGTGGGTTTCGTACACCGCGGAGTCACCTAGTGCAG	9870 fluorescence intensity (a.u.)
GGAGTTTGGTTGGTTGGTGGTGTTCTTGACGGGGCATGGACGGAGTCACCTAGTGCAG	31200 fluorescence intensity (a.u.)
GAATTGTTGACCACGTGTTTCTGTTTGGACTCCTTTTTTTCGGAGTCACCTAGTGCAG	16400 fluorescence intensity (a.u.)
CACTAAAGTTTCATTGGGTTTTCAGTTTTCACTTCATTATCGGAGTCACCTAGTGCAG	10700 fluorescence intensity (a.u.)
ATAGATGACGCTGTTGATTTTTTTCTCACATGTTTGACCACGGAGTCACCTAGTGCAG	10400 fluorescence intensity (a.u.)
CATGTGTTTGATTTCCTGTTTATATTTTGTTCAGAGTTTCCGGAGTCACCTAGTGCAG	11700 fluorescence intensity (a.u.)
ATTATCCTCTTGTTTTTCAACTGGAATGAACCACCAACAACGGAGTCACCTAGTGCAG	9790 fluorescence intensity (a.u.)
CGTCGGGGTTGGGGTTGGGGCTGGGGCCGGCGCCGACGCCCGGAGTCACCTAGTGCAG	13400 fluorescence intensity (a.u.)
CTCCGCCGCCACGCTCGCCCGCTGTTTGCTCCGTCCGCAGCGGAGTCACCTAGTGCAG	8350 fluorescence intensity (a.u.)
GAAATGTCAAATATTTGTTAAAAAGTCAACGGCGTCATACCGGAGTCACCTAGTGCAG	11900 fluorescence intensity (a.u.)

Sequence	binding signal
ACGACGAGGAGGCGGTGGTGGTCGTGCGCGGGGAGGAGTCCGGAGTCACCTAGTGCAG	9310 fluorescence intensity (a.u.)
GTCGCTTGTCGTTGTTGCCCTGAACTGTTGGTGCTGGTTCCGGAGTCACCTAGTGCAG	9320 fluorescence intensity (a.u.)
AACTTGGTGGGTTTGGTTTTGCTCTTTCTGTTGACCAAGCCGGAGTCACCTAGTGCAG	12000 fluorescence intensity (a.u.)
GTTCATATAGTACGTACTTTTATTCGTTAGTATATATGACCGGAGTCACCTAGTGCAG	9410 fluorescence intensity (a.u.)
TCCTCTTCGCCGGCTGCCGCTCCTCTCCCCGCTCGTCTTTCGGAGTCACCTAGTGCAG	9440 fluorescence intensity (a.u.)
GTCTCATTCTTCTTATTTCCATTTTTTTTTTCTCTCAAAACGGAGTCACCTAGTGCAG	11100 fluorescence intensity (a.u.)
CTCTCCTCTCATCTCATCTCATCTCCAAGGCTGGTCTTTACGGAGTCACCTAGTGCAG	8320 fluorescence intensity (a.u.)
TTCCGTTTCTGTTCCGTTTGGTTTTTCCTTGTTCTTTCGGCGGAGTCACCTAGTGCAG	12900 fluorescence intensity (a.u.)
TATTTTAATGTATGACGCCGTTGACTTTTTAATCAATGTTCGGAGTCACCTAGTGCAG	29100 fluorescence intensity (a.u.)
TCCTCTTTTTGCTGGCTTTCTGTTGACTGTTATTTTATTTCGGAGTCACCTAGTGCAG	17100 fluorescence intensity (a.u.)
GGGCTGTTATCTCTGATGTGTTTTCTGCCTCTCATGTCATCGGAGTCACCTAGTGCAG	17000 fluorescence intensity (a.u.)
GTGTGGCGGACATGTGGGCCCATGATTTTTATTATTTTTCCGGAGTCACCTAGTGCAG	9790 fluorescence intensity (a.u.)
CCCCAATGAATCATAGGCTCAACCTGCTCCTGCTGCAACACGGAGTCACCTAGTGCAG	8040 fluorescence intensity (a.u.)
ACCATTTGTTTGAGCTCCGGAACCTTTTCGCCGTCCTATGCGGAGTCACCTAGTGCAG	8460 fluorescence intensity (a.u.)
GCTCAGCTCTTCACTTCTGCTGCATTCACACCACCACACTCGGAGTCACCTAGTGCAG	9310 fluorescence intensity (a.u.)
AATGGGTGTTTTTTTAGTTGTTGTGTGTGTTTGGACGATTCGGAGTCACCTAGTGCAG	10400 fluorescence intensity (a.u.)
GGCTGGTTTGGTTGGTTGAGAATACCTTTTCTTTTTCCTTCGGAGTCACCTAGTGCAG	29100 fluorescence intensity (a.u.)
AAGACGAATGATCAAACACGTACTAAAAAAGTCAACGGTGCGGAGTCACCTAGTGCAG	11600 fluorescence intensity (a.u.)
TACTCCTCGTCATTTTGGTTTTGGTTTTGGTTTGGGTGGTCGGAGTCACCTAGTGCAG	10400 fluorescence intensity (a.u.)
